Source: PubChem BioAssay (National Center for Advancing Translational Sciences (NCATS))
Pf growth 96h: Primary qHTS for delayed death inhibitors of the malarial parasite plastid, 96 hour incubation. P. falciparum luciferase reporter growth, 96 h. Potency, µM (doses to about 28.7 µM), without a hit: at the top dose activity change, negative = inhibition, most hits filed as inhibitors. 320,000 compounds, 6.9% hits. AID 504834, 2011; also: % is scaled to controls: 0 for no effect and ±100 for the full control effect
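Two parasite generations (96 h, 37 C, 5% CO2) of compound exposure in infected erythrocytes (0.05% parasitemia, 2% hematocrit). Luciferase-reporter P. falciparum; decreased luminescence indicates inhibited growth, aimed at apicoplast-acting delayed death.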
SARS PLpro yeast: qHTS of Yeast-based Assay for SARS-CoV PLP; S. cerevisiae expressing SARS-CoV PLpro, growth rescue; Potency, µM (titrated, usually from 32.9 µM), inactives show top-dose activity, positive = growth rescue, most hits filed as activators; 330,000 compounds, 0.19% hits; calls by dose curve; also: 0% is about no effect; nearly all actives have a fitted effect of over 55% in size
Pf growth 48h: Primary qHTS for delayed death inhibitors of the malarial parasite plastid, 48 hour incubation. 310,000 compounds, 5.9% hits. Potency, µM (highest dose often 28.7 µM), without a hit: at the top dose activity change, negative = inhibition, hits mostly inhibitors. AID 504832, 2011. P. falciparum luciferase growth in erythrocytes, 48 h; also: % is scaled to controls: 0 for no effect and ±100 for the full control effect
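First compound was added to culture medium, then infected red cells at 0.1% parasitemia and 2% hematocrit (final). After incubation at 37 C under 5% CO2, luciferase detection reagent was dispensed and light output recorded.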
NS1 function inh: qHTS Assay for Inhibitors of Influenza NS1 Protein Function | Potency, µM (highest dose often 46.1 µM), inactives show at the top dose activity, positive = more growth | 270,000 compounds, 0.4% hits; calls by dose curve; also: actives are rising curves; nearly all actives have a fitted effect of over 50% in size
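S. cerevisiae expressing influenza A NS1, grown in glucose, washed, then diluted 1:100 into pH 6.0 -URA galactose medium with 23 nl compound. Growth recovery read as OD600; NS1-free strain serves as control.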
An asterisk follows results filed as active; ? = inconclusive; · = no result given; ! = a repeat was not active; [ ] = dose if it differs, or a comment. In the library only some 10% were active in any assay of this set; here they are far more common. Unless noted, calls follow the shape of the dose curve; as a rule, active = well fitted inhibition curve with a large enough effect; inconclusive = small, poorly fitted or top-dose-only effect, or another doubt; inactive = no such curve, though single readings can be large or run the other way. Potency is read from the fitted curve at half-maximal effect.

SMILES | Pf growth 96h | SARS PLpro yeast | Pf growth 48h | NS1 function inh
C/C=C(/C)C(=O)O[C@@H]1c2c(ccc3ccc(=O)oc23)O[C@@H]1C(C)(C)OC(C)=O | 5.86µM* | -4.6% | -33.9% | 12.1%
COc1cccc(CN2C(=NC(=O)C3CC3)SC3CS(=O)(=O)CC32)c1 (stereo not drawn) | -3.8% | ? | 14.9% | 8.4%
CCOc1ccc(N2C(N)=NC(N)=NC2(C)C)cc1 | 10.1% | -3.4% | 0.131µM* | -16.6%
COc1ccccc1NS(=O)(=O)c1cccc(C(=O)NCC(c2ccc(F)cc2)N2CCOCC2)c1 (stereo not drawn) | ? | -4.4% | ? | ·
COC(=O)C1=CN(c2cccc(Cl)c2)C=C(C(=O)OC)C1c1cccc(OC)c1 | 53.9% | 10.1% | 11.7µM* | 7.5%
Cc1cc(C)c(NC(=O)CS(=O)CC(=O)Nc2ccc(-n3cnnn3)c(C)c2)c(C)c1 (stereo not drawn) | 3.5% | 3.8% | 7.1% | 0.9%
O=C(Nc1ccc(F)cc1)Nc1ccc(NC(=O)c2ccccc2O)cc1 | 0.0% | 1.2% | 11.7µM* | 8.4%
CC1CCN(c2oc(-c3ccco3)nc2S(=O)(=O)c2ccccc2)CC1 | 4.65µM* | -3.0% | -16.6% | -19.2%
COc1ccc(-c2cc3c(=O)n(CC(=O)Nc4cccc(Cl)c4)nc(C)n3n2)cc1 | ? | 1.7% | -4.8% | -17.9%
O=C(Nc1ccc(S(=O)(=O)NC2=NCCCCC2)cc1)c1ccc(=O)[nH]c1 | -3.3% | -10.7% | -3.1% | 3.5%
NCCc1ccn[nH]1 | -2.8% | · | -0.6% | ·
CCn1cc(C(=O)NCc2ccc3c(c2)OCO3)c(=O)c2cc(F)c(N3CCN(C(=O)c4ccco4)CC3)cc21 | · | 28.2% | 8.28µM* | -2.8%
Cn1cc([C@@H]2C[C@H]3CN(C4CCCC4)C(=O)[C@]34CCCN24)c(-c2ccccc2)n1 | 4.8% | -0.6% | 5.22µM* | 3.5%
CN1C=C/C(=C\c2cc[n+](C)c3ccccc23)c2ccccc21 | 11.7µM* | -5.6% | ? | ·
CCOC(=O)CSc1nnc2c(n1)C1(C)CCC2C1(C)C (stereo not drawn) | 3.29µM* | 9.8% | -11.4% | -11.9%
Cc1ccc(O)c(C(=O)c2cnn(C(=O)COc3ccccc3C#N)c2)c1 | 12.4% | -4.9% | 15.4% | -1.1%
O=C(Cn1cnc2ccccc2c1=O)N1CCN(S(=O)(=O)c2ccc(F)cc2)CC1 | ? | 2.3% | ? | ·
COc1ccc(S(=O)(=O)N2CCN(C(=O)CNC(=O)c3ccc4c(c3)OCO4)CC2)cc1 | 0.1% | -0.8% | 51.8% | ·
O=C1NC(=O)/C(=C/c2ccc(N3CCOCC3)o2)N1 | ? | 0.0% | 1.47µM* | 1.9%
COC(=O)c1cccc(Cn2cc([N+](=O)[O-])cn2)c1 | 3.7µM* | 0.5% | -10.8% | ·
COc1cccc2cc(-c3nnc(-c4ccccc4)o3)c(=O)oc12 | 8.28µM* | -0.3% | 23.4% | 1.5%
CC12CCC(=O)N1C(C(=O)Nc1nc(-c3ccccc3Cl)cs1)CS2 (stereo not drawn) | ? | -9.7% | ? | ·
COc1cc2c(cc1OC)CN(C(=O)C1CCC(=O)N(CCCN3CCOCC3)C1)CC2 (stereo not drawn) | -1.9% | -4.4% | -3.2% | 0.5%
CCOc1ccccc1NC(=O)COc1coc(CN2CCc3ccccc3C2)cc1=O | 13.1µM* | -1.5% | -14.6% | ·
O=C(CSc1ncn[nH]1)Nc1cc(S(=O)(=O)N2CCCC2)ccc1Cl | -17.8% | 1.1% | -14.0% | ·
SMILES | Pf growth 96h | SARS PLpro yeast | Pf growth 48h | NS1 function inh
CSc1ncc(C(=O)Nc2ccc(C(C)=O)cc2)c(C)n1 | 2.62µM* | 0.6% | ? | 2.4%
C=C(C)Cn1c(-c2ccncc2)n[nH]c1=S | -37.2% | 0.1% | 20.4% | ·
COC(=O)c1ccc(C2N=C(c3cccs3)CC(c3ccccc3O)N2)cc1 (stereo not drawn) | -28.9% | -19.3% | ? | ·
COC(=O)C1=CN(c2ccc(Cl)cc2)C=C(C(=O)OC)C1c1ccc([N+](=O)[O-])cc1 | 5.22µM* | 1.3% | 13.1µM* | 4.3%
Cc1ccc(OCc2cc(C(=O)N(C)Cc3cnn(-c4ccccc4C)c3)no2)cn1 | ? | -4.5% | 6.6% | -35.4%
COc1ccc(CN2CCN(Cc3ccc(CO)o3)CC2CCO)cc1C (stereo not drawn) | ? | 3.3% | -4.4% | -6.5%
CSc1ccccc1NC(=O)c1cc(-c2cccnc2)nc2ccc(Br)cc12 | ? | -1.5% | ? | -0.5%
Cc1cccc(N/C=C/C(=O)c2cccs2)c1C | 4.65µM* | -22.3% | 167.7% | -9.6%
CCOC(=O)N1CCN(Cc2nc3c(c(=O)n(C)c(=O)n3C)n2Cc2cccc(C)c2)CC1 | ? | 5.8% | · | -15.8%
CN(C)S(=O)(=O)c1ccc(/C(O)=C2/C(=O)C(=O)N(Cc3cccnc3)C2c2ccco2)cc1 (stereo not drawn) | 8.28µM* | -0.6% | 28.9% | -1.6%
Cc1c(NC(=O)c2ccc([N+](=O)[O-])o2)cccc1-c1nc2ncccc2o1 | 11.4% | -8.6% | 11.7µM* | 4.1%
CCOC(=O)c1sc(N)c(C(=O)Nc2ccccc2OC)c1C | 4.5% | 5.5% | -4.5% | ·
CCNC(=O)N1CCN(CCCC(c2ccc(F)cc2)c2ccc(F)cc2)CC1 | 1.65µM* | · | 1.47µM* | -15.9%
O=C(NNC(=O)C(c1ccccc1)c1ccccc1)c1ccccn1 | 2.62µM* | 6.3% | 3.7µM* | -13.1%
OCCN1CCN(CC/C=C2/c3ccccc3Sc3ccc(C(F)(F)F)cc32)CC1 | 8.28µM*! | · | 6.57µM* | -35.1%
Oc1ccc(/C=N/n2cc(-c3ccccc3)[nH]c2=S)cc1 | ? | 0.5% | ? | ·
COc1ccc(C2CC23N=C(c2ccccc2)OC3=O)cc1 (stereo not drawn) | 10.8% | -29.2% | -5.1% | -12.9%
CCOC(=O)c1ccc2c(c1)nc(C1CCN(S(=O)(=O)c3cccs3)CC1)n2CC | 8.28µM* | 10.8% | 10.4µM* | -39.5%
O=C(Cn1nnc(-c2ccccc2)n1)NNC(=O)c1ccco1 | 36.1% | 1.0% | 1.5% | -1.4%
COc1ccc(Cl)cc1NC(=O)NCc1ccccn1 | 93.8% | -7.5% | -5.0% | -1.1%
NC(=O)CCC(NC(=O)c1ccc(Cl)cc1)C(=O)NCCc1ccc2c(c1)OCCO2 (stereo not drawn) | 24.8% | -1.3% | -21.4% | ·
COc1cccc(CC(=O)OCC(=O)N(C)CC(=O)Nc2ccc(Cl)c(C(F)(F)F)c2)c1 | 5.9% | -1.7% | -14.4% | ·
Cc1cc(C)c2c(c1)-c1c(ssc1=S)C(C)(C)N2C(=O)CSc1nncn1C | ? | 6.4% | 4.65µM* | 7.5%
